Screening results: PubChem BioAssay, National Center for Advancing Translational Sciences (NCATS)
Integrin act MD – activates integrin-mediated alleviation for muscular dystrophy; alpha7betagal myoblasts, beta-gal FDG fluorescence, 48 h; Potency, µM (doses to about 38.3 µM), most hits filed as activators; actives 0.064% (n = 350,000); note: nearly all actives have a fitted effect of over 60% in size
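Alpha7betagal+/- myoblasts (passage 13) were plated 16-24 hr, then exposed to compounds (1:260 dilution of DMSO stock) for 48 hours at 37C. After MPER lysis, β-galactosidase reporter activity was read as FDG fluorescence (ex 480/em 540) after 30 minutes.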
uPA surface inh – cell surface uPA generation inhibition; cell surface uPA generation assay, qHTS; Potency, µM (titrated, usually from 38.3 µM), actives largely listed as inhibitors; actives 0.31% (n = 330,000); active = well fitted inhibition curve with a large enough effect; inconclusive = small, poorly fitted or top-dose-only effect; inactive = no such curve, though single readings can be large or run the other way; tested in mouse RAW 264.7 cells; note: nearly all actives have a fitted effect of over 55% in size
12-LOX inh – inhibitors of human 12S-lipoxygenase ALOX12; actives 1.1% (n = 580,000); AID 1671190; Potency, µM (highest dose often 108 µM), actives largely listed as inhibitors; purified 12hLO, xylenol orange hydroperoxide absorbance; P18054
Target sequence (P18054 whole entry, looked up): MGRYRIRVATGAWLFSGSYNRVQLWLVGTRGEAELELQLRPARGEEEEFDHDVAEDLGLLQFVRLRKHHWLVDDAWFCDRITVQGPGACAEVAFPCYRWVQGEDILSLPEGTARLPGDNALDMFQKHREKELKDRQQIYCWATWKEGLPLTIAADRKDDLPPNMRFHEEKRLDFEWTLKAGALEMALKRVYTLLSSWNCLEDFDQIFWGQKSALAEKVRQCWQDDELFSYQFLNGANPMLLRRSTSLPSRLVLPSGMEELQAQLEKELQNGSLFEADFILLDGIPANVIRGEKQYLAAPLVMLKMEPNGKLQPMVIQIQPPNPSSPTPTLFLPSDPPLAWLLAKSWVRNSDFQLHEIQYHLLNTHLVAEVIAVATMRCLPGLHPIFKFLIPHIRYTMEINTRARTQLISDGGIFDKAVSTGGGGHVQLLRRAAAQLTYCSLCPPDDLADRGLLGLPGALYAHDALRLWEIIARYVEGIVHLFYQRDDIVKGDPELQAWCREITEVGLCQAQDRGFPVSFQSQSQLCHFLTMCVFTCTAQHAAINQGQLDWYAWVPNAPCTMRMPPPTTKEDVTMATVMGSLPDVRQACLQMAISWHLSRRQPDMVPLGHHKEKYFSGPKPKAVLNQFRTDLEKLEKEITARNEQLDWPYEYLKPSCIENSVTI
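Hydroperoxide product was detected by ferrous iron/xylenol orange as the 573 to 405 nm absorbance ratio. Arachidonic acid at 40 uM (final) was turned over for 30 min at room temperature by 150 nM human 12hLO, pH 7.0 Hepes buffer, after 15 min compound preincubation.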
IL-2 act – IL-2 activation; IL-2 activation reporter assay, cell-based qHTS; stimulated with anti-CD3/CD4/CD28 beads; in transgenic mouse T cells; activation, % (series mostly up to about 46 µM); actives 0.065% (n = 360,000); AID 652025; in the data active = activation above about 50%; inconclusive = mostly about 30% to 49%
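Using fluorescent plate cytometry, EGFP and DsRed are detected in transgenic mouse T cells stimulated 18 h at 37 degrees C with antibody-coated beads after 60 min compound pretreatment.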
Nrf2 activator – activates Nrf2 signaling; AREc32 ARE-luciferase reporter (MCF7-derived line), luminescence, 24 h; Potency, µM (titrated, usually from 46.1 µM), hits mostly activators; AID 624171; actives 0.31% (n = 410,000); note: nearly all actives have a fitted effect of over 65% in size
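For detection, Steady-Glo was added and plates sat 30 min at RT; before that, AREc32_Fluc cells grown overnight in OPTI-MEM/5% FBS had been treated with 23 nL compound for 24 hr at 37 deg C.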
A number is an active result; - = inactive; ? = inconclusive; . = no result shown; [ ] = another dose, or the depositor's remark. Hits are enriched below; roughly 1.5% of the tested compounds scored in any of these assays. Unless noted, calls come from the whole dose curve; as a rule, active = well fitted curve in the direction sought with a large enough effect; inconclusive = small, poorly fitted or top-dose-only effect, or another doubt; inactive = no such curve, though single readings can be large; an effect the other way counts as inactive or inconclusive.

SMILES	Integrin act MD	uPA surface inh	12-LOX inh	IL-2 act	Nrf2 activator
COc1ccc(OC)c(CN2CC[C@@H]3OCC(=O)N(C(C)C)[C@H]3CC2)c1	.	.	-	.	.
COc1ccc(N=N/C(=C\O)C(=O)c2cccs2)cc1	?	-	35µM	-	-
CCC12CC3CC(CC(N)(C3)C1)C2	.	.	-	.	.
O=c1cc(CO)oc(CN2CCN(c3cccc(C(F)(F)F)c3)CC2)c1O	-	-	1.4µM	-	-
Cc1ccc(N2NC3(CCC(C)CC3)NC2=S)cc1 (configuration not stated)	.	.	1.3µM	.	.
Cc1ccc(NC(=S)NCc2ccc3c(c2)cc(C)n3C)c(C)c1	-	-	35µM	-	-
O=C(Cc1c[nH]c2ccccc12)N1CCN(C(=O)NCCc2ccccc2)CC1	.	.	-	.	.
O=C(O)c1cccc(N/N=C/c2cn(-c3ccccc3)nc2-c2cccs2)c1	?	-	45µM	-	-
Cc1nn(-c2cccc(Cl)c2)c2nc(-c3ccco3)cc(C(=O)O)c12	-	-	39.8µM	-	-
COc1ccc(C(=O)N2CCC(N3C(=O)C4(CCCCC4)C3c3ccccc3)CC2)cn1 (configuration not stated)	.	.	-	.	.
Cn1c(/C=C/c2ccc(Cl)cc2)nc2ccccc2c1=O	-	-	-	-	-
CN(CCC#N)c1ccc(/C=N/NC(N)=S)cc1	.	.	17.8µM	.	.
O=C(c1ccc(F)c(F)c1)N1CCCC(c2noc(COc3ccccc3F)n2)C1 (configuration not stated)	.	.	-	.	.
O=C(O)c1ccccc1N/N=C/c1cc(Br)cc(Br)c1O	-	-	44.7µM	-	-
O=c1c(O)c(-c2ccccc2)oc2cc(O)cc(O)c12	-	-	-	-	-
O=[N+]([O-])c1cccc(C=NNc2ccccc2)c1	-	-	45µM	-	-
CCn1cc(S(=O)(=O)Nc2ccn(Cc3ccccc3F)n2)c(C)n1	.	.	-	.	.
COc1ccc(NC(=S)N2CCCN(Cc3cccc(Cl)c3)C2)cc1	-	-	?	-	-
O=C(COC(=O)c1ccc(O)cc1O)Nc1ccc(Cl)cn1	-	-	?	-	-
Oc1cc2c(cc1C(c1ccc(Cl)c(Cl)c1)N1CCCC1)OCO2 (configuration not stated)	-	-	4.47µM	-	-
Cn1c(NC(=O)/C=C/c2ccccc2)cc(=O)n(C)c1=O	-	-	-	-	7.08µM
CC(=O)Nc1cccc(C(C)NCc2csc(C)n2)c1 (configuration not stated)	.	.	2µM	.	.
COc1ccccc1CNC(=O)c1cccc(N(C)C)c1	-	-	1.78µM	-	-
COc1ccc([C@H]2CC(=O)C=C(c3cccc(Cl)c3O)C2)cc1OC	-	-	22µM	-	-
CC1=NOC(=O)/C1=C\c1ccc(-c2ccccc2Br)o1	-	?	5.6µM	-	-
SMILES	Integrin act MD	uPA surface inh	12-LOX inh	IL-2 act	Nrf2 activator
CC(C)(C)SCCNC(=O)/C=C/c1cccc([N+](=O)[O-])c1	-	-	-	-	10µM
NC(=S)N/N=C1/CCSc2ccc3ccccc3c21	-	-	20µM	-	-
COc1c(C)cc(Br)cc1C(=O)Nc1sc2c(c1C(N)=O)CCC(C)C2 (configuration not stated)	.	.	-	.	.
COc1ccc(/C=N/NC(N)=S)cc1	-	-	25.1µM	-	-
Nc1ccc(-c2nc3cc(N)ccc3o2)cc1	?	?	-	-	-
O=C(c1cccc(O)c1)N1CC(CNc2ccccc2)C2(C1)CN(c1ccccc1)C2 (configuration not stated)	.	.	-	.	.
O=C(Nc1ncc2c(n1)-c1ccccc1CC2)c1ccc(F)cc1	?	-	-	-	-
N#C/C(=C\c1cc(Cl)ccc1O)C(=O)NC1CCCCC1	-[7.66 µM]	.	?	-	-
Cc1ccc2nc(-c3ccc4c(c3)OCCO4)cn2c1	-	-	-	-	-
CCCNc1c(C)cccc1C	.	.	-	.	.
CCc1ccc(C(=O)N2CCC(Cc3nc(C(C)C)no3)CC2)cc1	.	.	-	.	.
O=C(NC1CCCc2ccccc21)c1cc(Sc2cccc(Cl)c2)nc2ccccc12 (configuration not stated)	.	.	-	.	.
O=C(c1cccnc1)N1CCC2(CNS(=O)(=O)c3cnccc3O2)C1 (configuration not stated)	.	.	-[6.33 µM]	.	.
O=c1[nH]c(/C=C/c2ccccc2[N+](=O)[O-])nc2ccccc12	-	-	-	-	1.3µM
O=C(Cc1cccs1)N(Cc1ccco1)C1CC1	.	.	14µM	.	.
Cc1ccc(/C=C2\CCCC3=C2NC(=S)NC3c2ccc(C)cc2)cc1 (configuration not stated)	-	-	?	-	-
COc1ccc(S(=O)(=O)N2CCN(C(=O)C3COc4ccccc4O3)CC2)cc1 (configuration not stated)	-	-	40µM	-	-
CCCCCC1CCC(c2ccc(-c3ccc(CC)cn3)cc2)CC1C (configuration not stated)	.	.	-	.	.
CSc1ccc(-c2noc(C3CCCN(S(=O)(=O)c4cccs4)C3)n2)cc1 (configuration not stated)	.	.	-	.	.
CNC[C@H](CC1CCCCC1)NC[C@H](CO)NCCc1cccc(C(F)(F)F)c1	-	7.94µM	-	-	-
COc1ccccc1-c1cc(NCc2cnc(C)cn2)ncn1	.	.	5.62µM	.	.
Cc1sc(NC(=O)CCC(=O)O)c(C(N)=O)c1-c1ccc(C(C)C)cc1	.	.	-	.	.
COc1cc(/C=C2\C(=O)ON=C2c2ccccc2)cc(Br)c1O	-	-	?	-	-
Clc1ccc(N2CCN(Cc3ccco3)CC2)cc1	-	-	0.63µM	-	-
Cc1nc(N2CCN(C(=O)COc3ccc(F)cc3)CC2)cc(C(F)(F)F)n1	.	.	-	.	.
SMILES	Integrin act MD	uPA surface inh	12-LOX inh	IL-2 act	Nrf2 activator
Cc1cc(C)c2c(N)c(-c3ccc(C#N)cc3)sc2n1	.	.	4µM	.	.
O=C(O)c1ccc(-n2cccc2/C=N\NC(=O)c2cc3cc(Br)ccc3o2)cc1	-	-	35µM	-	-
CCOC(=O)c1ccc(N/C=C/C(=O)c2ccccc2)cc1	-	-	-	-	-
Cc1ccc(NC(=S)NCc2ccc3c(c2)OCO3)c(C)c1	-	-	40µM	-	-
CC(C)(c1cc(Br)c(O)c(Br)c1)c1cc(Br)c(O)c(Br)c1	.	-	45µM	-	-
O=C(O)c1cc(-c2ccco2)nn1-c1ccc(Cl)cc1	-	-	?	-	-
CNC(=S)N/N=C1\CC(c2ccccc2)Oc2ccccc21 (configuration not stated)	-	.	40µM	-	-
CC1(COc2ccccc2)COc2ccc(C(=O)NCc3ccncc3)cc2N1 (configuration not stated)	.	.	28.2µM	.	.
COC(=O)[C@H]1[C@H](CO)[C@H]2Cn3c(ccc(Br)c3=O)[C@H]2N1C(C)=O	.	.	-	.	.
Cc1ccc(NC(=O)C2CCCCC2C(=O)O)cc1Cl (configuration not stated)	-	-	?	-	-
COc1ccccc1CCC(=O)N1CCN(C(=O)c2nnn3c2COC(c2ccccc2)C3)CC1 (configuration not stated)	.	.	-	.	.
O=Cc1[nH]c2ccccc2c1N(C(=O)CCl)c1ccc([N+](=O)[O-])cc1	-	-	40µM	-	-
CCNc1nc(-c2ccc(NC(C)=O)cc2F)cs1	.	.	7.1µM	.	.
Cc1oc(-c2ccc(C(=O)NC3CCCC3)cc2)nc1CS(=O)(=O)c1ccccc1	.	.	-	.	.
